Data taken from PubChem BioAssay AID2278 (National Center for Advancing Translational Sciences (NCATS), 2010).
Results filed as inconclusive are left out. A call without a number means that no potency is given here. Active and inactive are the calls of the source. Calls come from the whole dose curve; as a rule, active = well fitted curve in the direction sought with a large enough effect; inconclusive = small, poorly fitted or top-dose-only effect, or another doubt; inactive = no such curve, though single readings can be large or run the other way.

target: Group 10 secretory phospholipase A2 (Mus musculus) (UniProt Q9QXX3); test: Secondary Assay for Inhibitors of Ubiquitin-specific Protease USP2a: PLA2 Counterscreen; settings: purified murine PLA2, NBD C6-HPC fluorescence; series mostly up to 57.5 µM
Text: NIH Molecular Libraries Screening Centers Network [MLSCN] NIH Chemical Genomics Center [NCGC] MLSCN Grant: XO1-MH079852-01 PI Name: Nicholson, Ben. Progenra Inc, Malvern, PA NCGC Assay Overview: Homeostasis of cellular proteins is maintained through a combination of synthesis and degradation. The pathway that accounts for the majority of protein degradation is the ubiquitin-proteasomal pathway. Ubiquitin (Ub) is highly conserved in all cells and the generation of a multi-Ub chain typically targets proteins for degradation by the proteasome. However, ubiquitination is highly reversible and dynamic. Deubiquitination, the reverse process, is catalyzed through the action of enzymes referred to as isopeptidases or deubiquitinating enzymes (DUBs). This group of enzymes is collectively responsible for maintaining adequate pools of free ubiquitin and regulating the ubiquitination status of cellular proteins. The class of DUBs referred to as the ubiquitin-specific proteases (USP) family functions endoproteolytically to cleave Ub chains from a wide range of protein substrates. USP2a deubiquitinates fatty acid synthase (FASN) which has recently been identified as an emerging oncology target. To identify inhibitors of USP2a a cell-free assay was employed. This is assay is a counterscreen used for the for the USP2a-PLA2 coupled assay. In this assay the murine PLA2 reporter enzyme is screened alone using NBD C6-HPC (Invitrogen) as a fluorogenic substrate.
NCGC Assay Protocol Summary: The assay buffer, prepared fresh at the day of the assay, contains 20mM Tris-HCl pH 8.0, 2mM CaCl2, 2mM beta-mercaptoethanol, 0.1% DMSO. 3ul of 10nM (5nM final) free PLA2, which is stored on ice, is dispensed into a medium-binding black solid Kalypsys 1,536 well plate using the Aurora BioRaptr. The assay plate is then pinned with 23nL compound with the Kalypsys pintool. The controls were pinned as follows: row 31 2M NEM and row 32 DMSO. Subsequently, 3uL 40uM (20uM final) NBD C6-HPC (stored on ice and protected from light) were dispensed into the plate using the BioRaptr dispenser. Plates were read immediately on an Envision (Perkin Elmer) plate reader using wavelengths of Ex 460nm /Em 535nm. Then, the assay plates were incubated for 2.5 hours and read again on the Envision using the same settings. Data were normalized to the to AC100 inhibition (NEM). Concentration-response curves were fitted to the normalized data and the concentration-response curves were then classified based on curve quality (r2), response magnitude and degree of measured activity. The time zero reading was used to flag fluorescence artifacts. Keywords: ubiquitination, deubiquitination, proteases, profluorescent, MLSMR, MLSCN, NIH Roadmap, qHTS, NCGC

Chain of Group 10 secretory phospholipase A2 (Mus musculus) (Q9QXX3 whole entry, looked up): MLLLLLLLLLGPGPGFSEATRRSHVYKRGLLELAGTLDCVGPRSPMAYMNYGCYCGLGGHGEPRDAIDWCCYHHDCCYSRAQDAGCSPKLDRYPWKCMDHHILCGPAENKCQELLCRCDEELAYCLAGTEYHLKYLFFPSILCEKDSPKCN

| SMILES | Potency |
| --- | --- |
| Cc1ccc(-n2nc3c(=O)n(CCCC(=O)NCCc4ccccc4Cl)nc(C)c3c2C)cc1 | inactive |
| Cc1cc(C)cc(NC(=O)c2sc3nc4n(c(=O)c3c2C)N=C(c2ccccc2)CS4)c1 | 20 µM (active) |
| CCOc1ccc(C2=C(C(C)=O)Sc3nnc(C)n3N2C(C)=O)cc1 | inactive |
| O=C(CSc1nc2ccsc2c(=O)n1-c1ccc(Br)cc1)NCc1ccccc1 | inactive |
| CCOC(=O)C1CCCN(c2c(C(=O)c3ccc(C)cc3)cnc3ccc(OCC)cc23)C1 (stereo not given) | inactive |
| CCCCn1c(SCC(=O)NCCCOC)nc2c(sc3ccccc32)c1=O | inactive |
| CCCc1cc(=O)oc2c3c(ccc12)OCN(Cc1ccc(OC)cc1)C3 | inactive |
| Cc1c(C(=O)N(C)C)sc2c1c(=O)n(-c1ccc(Cl)c(Cl)c1)c(=O)n2CC(=O)Nc1ccc(Br)cc1F | inactive |
| COc1ccc(Cl)cc1NC(=O)CSc1nc(=O)[nH]c2c1CCC2 | inactive |
| Cc1nnc(SCC(=O)NCc2ccccc2F)c2nn(-c3ccc(Cl)cc3)c(C)c12 | inactive |
| COc1ccc(C(=O)/C=C/c2cn(CC(O)CN(CC(C)C)CC(C)C)c3ccccc23)cc1OC (stereo not given) | inactive |
| Cc1cc(C)c2nc(N(Cc3cccnc3)C(=O)CCS(=O)(=O)c3ccccc3)sc2c1 | inactive |
| CCc1ccc(C(=O)c2c(N)c(-c3nc(-c4ccc5c(c4)OCO5)cs3)c3ccccn23)cc1 | inactive |
| CCCCCC(=O)N1c2ccccc2C(C)(c2ccccc2)CC1(C)C (stereo not given) | inactive |
| Cc1nn(C(=O)c2cccc([N+](=O)[O-])c2C)c(C)c1S(=O)(=O)N1CCCCCC1 | inactive |
| COC(=O)c1c(NC(=O)CS(=O)(=O)c2ccc(C)cc2)sc2c1CCCCC2 | inactive |
| CCC(=O)C1=C(c2ccc(OC)c(OC)c2)N(C(=O)CC)n2c(CC)nnc2S1 | inactive |
| CC(=O)Nc1ccc(NC(=O)Cn2nc(C(=O)Nc3ccc(C)cc3)ccc2=O)cc1 | inactive |
| COc1ccc(C2C=C(c3ccc(Br)cc3)Nc3nnnn32)c(OC)c1 (stereo not given) | inactive |
| COc1ccc2c(c1)c1c(c(=O)n(-c3ccc(OC)c(OC)c3)c(=O)n1Cc1ccccc1C)n2C | inactive |
| COc1ccc(C2=CC(c3cccc(C)c3)n3nnnc3N2)cc1 (stereo not given) | inactive |
| Cc1ccc2scc(N3CCN(c4cccc(C(F)(F)F)c4)CC3)c(=O)c2c1 | inactive |
| O=c1c(O)c(-c2cc(O)c(O)c(O)c2)oc2cc(O)cc(O)c12 | inactive |
| CCc1cccc(NC(=O)CSc2ncccc2C(=O)Oc2ccccc2Cl)c1 | inactive |
| O=C(CCS(=O)(=O)c1ccccc1)N(Cc1cccnc1)c1nc2c(Cl)cccc2s1 | inactive |
| CCC(C)NC(=O)CSc1nc2cc3c(cc2c(=O)n1Cc1ccc(C(=O)NCCc2ccc(OC)c(OC)c2)cc1)OCO3 (stereo not given) | inactive |
| Oc1c(C(Nc2ccccn2)c2ccccc2F)ccc2cccnc12 (stereo not given) | inactive |
| COc1cc(C2C(C(=O)Nc3ccccc3C)=C(C)Nc3nc(SCc4cc(C)ccc4C)nn32)ccc1O (stereo not given) | inactive |
| Cc1ccc([C@H]2Nc3ccc(S(=O)(=O)Nc4cccc(Cl)c4C)cc3[C@H]3C=CC[C@H]32)cc1 | inactive |
| O=C(CSc1nc(=O)n(Cc2ccccn2)c2c1CCC2)Nc1ccccc1 | inactive |
